Mdm2-MdmX inh = inhibitors of human Mdm2/MdmX interaction. O15151+Q00987. SaOS-2 split-luciferase Mdm2/MdmX complementation, luminescence. inhibition, % at 8 µM. 330,000 tested, 3% active. AID 485346;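 active = inhibition of at least 50% at 8 µM in the primary screen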
CSC inhib = cancer stem cell inhibition; cancer stem cell-like cells viability, luminescence; inhibition, % at 7.5 µM; 300,000 tested, 1.1% active; in the data active = inhibition above about 75%; tested in HMLE shEcad cells
Calb FLC = affects C. albicans growth with fluconazole. 300,000 tested, 0.57% active. C. albicans CaCi-2 (fluconazole-resistant clinical isolate) + fluconazole, Alamar Blue growth, 48 h. growth inhibition, % (test concentration not listed). AID 1979;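 active = growth inhibition above about 58% in most replicates, limit read from the data, passing the limit was not always enough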;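 note: all wells also contain fluconazole at 8 µg/ml as a sub-toxic cotreatment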
PP5 primary = PP5 (human) phosphatase inhibition; P53041; inhibition, % at 6.7 µM; 320,000 tested, 0.18% active; purified PP5c, OMFP substrate fluorescence;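 active = inhibition above the campaign's mean inhibition across all tested compounds plus 3 SD, cut at about 9.5% in these data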
PP1 inh = PP1-alpha (human) inhibition in PP5 counter-screen; purified PP1alpha, OMFP fluorescence; P62136; inhibition, % at 6.7 µM; 320,000 tested, 0.9% active;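 active = inhibition above the mean inhibition of all tested compounds plus 3 SD, computed separately for each screening campaign, cut at about 15% in these data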
Target sequence (P62136 whole entry, looked up): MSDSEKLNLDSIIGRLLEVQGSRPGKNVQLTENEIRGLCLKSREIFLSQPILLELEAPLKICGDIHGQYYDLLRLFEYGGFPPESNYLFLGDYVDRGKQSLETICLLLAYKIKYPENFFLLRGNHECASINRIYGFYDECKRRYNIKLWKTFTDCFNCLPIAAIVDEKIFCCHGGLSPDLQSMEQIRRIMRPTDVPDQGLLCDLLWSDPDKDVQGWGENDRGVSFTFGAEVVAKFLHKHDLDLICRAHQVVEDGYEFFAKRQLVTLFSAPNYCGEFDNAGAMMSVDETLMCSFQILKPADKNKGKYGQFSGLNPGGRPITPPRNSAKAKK
Beta cell apopt = blocks beta cell apoptosis | INS-1E cytokine-induced death, ATP luminescence, 48 h; percent of positive-control rescue, neutral wells zero | protection from apoptosis, % (no concentration beside the values) | 300,000 tested, 0.8% active;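 active = Every replicate reaches about 75%, or at least half do and their mean reaches it too, limit read from the data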;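 note: higher means more ATP so stronger rescue from cytokine killing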
Mdm2-MdmX conf = confirmation of human Mdm2/MdmX interaction inhibitors. shares compounds with Mdm2-MdmX inh. Mdm2-MdmX binding, luminescent assay. inhibition, % at 8 µM. 10,000 tested, 55% active; in the data active = inhibition above about 40%
Full FLuc ctr = counter-screen for Mdm2/MdmX inhibitors: full-length luciferase | shares compounds with Mdm2-MdmX inh | SaOS-2 full-length luciferase counterscreen, luminescence | inhibition, % at 8 µM | 6,200 tested, 77% active | AID 504607;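 active = mean inhibition at 8 µM reaching about 37%, which flags the compound as non-specific, limit read from the data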;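 note: p53-null SaOS-2 cells with luciferase driven by a doxycycline-inducible promoter; compound on cells about two nights before reading with doxycycline added after day one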
Large screens that a line does not name were inactive (follow-up assays come after a bar, where shown). An excerpt weighted towards active compounds, which were near 4.9% of everything screened.

CCCOc1ccc(CCCN=C(N)N)cc1Cl	Mdm2-MdmX inh 52 | Mdm2-MdmX conf inactive
NCCCn1c(C(=O)c2cc(Cl)c(N)c(Cl)c2)c2ccc([N+](=O)[O-])cc2[n+]1[O-]	Mdm2-MdmX inh 65.8, Beta cell apopt 86.9 | Mdm2-MdmX conf 53.5 | Full FLuc ctr 63.3
Cc1cccc(-c2ccc3ncnc(NCc4cccnc4)c3c2)c1	none (no result: Calb FLC)
Cc1csc(SCC(=O)c2cc(C)n(Cc3cccs3)c2C)n1	Mdm2-MdmX inh 66 | Mdm2-MdmX conf 79 | Full FLuc ctr 107
c1ccc2c(c1)OCC(c1csc3ncnc(N4CCCCC4)c13)O2 (stereo not drawn)	Mdm2-MdmX inh 65 | Mdm2-MdmX conf inactive
CN(C)CCCN(C(=O)c1ccc(C(=O)c2ccccc2)cc1)c1nc2cc3c(cc2s1)OCO3	Mdm2-MdmX inh 74.7 | Mdm2-MdmX conf 48.2 | Full FLuc ctr inactive
Clc1ccc(-c2nc3cnccn3c2NC2CCCC2)cc1	none
CC1(c2ccccc2)CC(C)(C)n2c(O)c(C3=NC(=S)NC3=O)c3cccc1c32 (stereo not drawn)	Mdm2-MdmX inh 68 | Mdm2-MdmX conf inactive
COc1ccc(N(C)C2=NS(=O)(=O)c3ccccc32)cc1	Mdm2-MdmX inh 52.1 | Mdm2-MdmX conf 69.1 | Full FLuc ctr 54.8
CCc1ccc(-c2cc(C(F)(F)F)n3nc(C(=O)Nc4cnn(Cc5ccc(C)cc5)c4)cc3n2)s1	Mdm2-MdmX inh 51.1, Beta cell apopt 76.4 | Mdm2-MdmX conf inactive
COc1cc(/C=C2\SC(=S)N(CCC(=O)N3CCCCC3)C2=O)cc(OC)c1OC	Mdm2-MdmX inh 68 (no result: CSC inhib) | Mdm2-MdmX conf 43 | Full FLuc ctr 63
CCCc1nc(NCCCOCC)c2nnn(Cc3ccccc3)c2n1	none
CC(=O)Nc1cccc(C(=O)NNC(=O)c2n[nH]c(=O)c3ccccc23)c1	none (no result: CSC inhib, Calb FLC)
Cc1cc(NC(=O)CCCn2cc([N+](=O)[O-])cn2)n(Cc2ccc(F)cc2)n1	none
C/C(=N\NC(=O)c1nnn(-c2nonc2N)c1CSc1ccc(Cl)cc1)c1cccnc1	none (no result: Calb FLC)
O=C1/C(=C\c2c(NCCOCCO)nc3ccccn3c2=O)SC(=S)N1Cc1ccco1	Mdm2-MdmX inh 53.6 (no result: CSC inhib, Beta cell apopt) | Mdm2-MdmX conf inactive

Screening results from PubChem BioAssay.
